Measurements published in PubChem BioAssay AID1645853 (Buhrlage Lab, Dana-Farber Cancer Institute and Novartis …, 2021).
In all, about 47,000 compounds went through this assay and about 2,000 (4.3%) were called active. This is one part of a sample in which actives are shown more often than they occur. Unmarked numbers belong to inactive results. No stated cut-off is given here; in the data, active means inhibition above about 30%; inactive means the rest.

biological target: Ubiquitin carboxyl-terminal hydrolase 8 (Homo sapiens) (UniProt P40818); test: inhibitors of human USP8 deubiquitinase (AID 1645853); settings: purified USP8, Ub-rhodamine cleavage fluorescence, 30 min; at 20 µM; active compounds read high
Sequence (P40818 whole entry, looked up): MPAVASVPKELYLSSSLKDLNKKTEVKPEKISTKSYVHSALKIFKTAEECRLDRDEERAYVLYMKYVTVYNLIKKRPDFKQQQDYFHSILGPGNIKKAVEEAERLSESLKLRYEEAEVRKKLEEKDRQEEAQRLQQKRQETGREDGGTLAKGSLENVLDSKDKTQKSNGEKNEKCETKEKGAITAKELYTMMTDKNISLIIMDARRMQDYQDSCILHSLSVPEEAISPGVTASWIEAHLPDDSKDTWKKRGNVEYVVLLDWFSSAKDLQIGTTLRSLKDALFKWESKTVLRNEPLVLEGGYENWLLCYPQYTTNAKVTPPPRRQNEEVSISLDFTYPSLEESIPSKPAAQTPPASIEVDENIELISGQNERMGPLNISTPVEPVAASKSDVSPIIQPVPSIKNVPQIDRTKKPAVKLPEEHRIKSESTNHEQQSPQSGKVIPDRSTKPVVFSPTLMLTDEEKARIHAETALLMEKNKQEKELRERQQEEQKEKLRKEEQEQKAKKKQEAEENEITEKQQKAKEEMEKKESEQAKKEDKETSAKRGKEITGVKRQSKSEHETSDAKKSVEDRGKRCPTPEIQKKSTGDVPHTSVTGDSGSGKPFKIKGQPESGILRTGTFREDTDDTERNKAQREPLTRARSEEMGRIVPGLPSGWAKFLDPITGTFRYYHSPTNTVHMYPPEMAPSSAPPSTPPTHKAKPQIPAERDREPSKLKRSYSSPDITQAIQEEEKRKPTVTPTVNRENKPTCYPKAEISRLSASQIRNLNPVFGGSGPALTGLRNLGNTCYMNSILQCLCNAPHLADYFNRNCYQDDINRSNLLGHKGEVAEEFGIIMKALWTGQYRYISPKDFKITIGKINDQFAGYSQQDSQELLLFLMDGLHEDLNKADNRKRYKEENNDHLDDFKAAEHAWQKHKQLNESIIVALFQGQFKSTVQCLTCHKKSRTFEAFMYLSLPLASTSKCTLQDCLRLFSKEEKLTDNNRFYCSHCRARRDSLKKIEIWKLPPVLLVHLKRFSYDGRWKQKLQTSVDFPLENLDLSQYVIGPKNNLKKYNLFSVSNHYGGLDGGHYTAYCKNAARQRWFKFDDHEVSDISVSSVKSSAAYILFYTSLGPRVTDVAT

Row | SMILES | inhibition
1 | O=C1CC(C(=O)Nc2ccccc2F)N=C(N2CCN(c3ccccc3F)CC2)N1 (stereo not given) | 3.41%
2 | O=C(CCOc1ccccc1F)Nc1ccc2c(c1)OCO2 | 7.17%
3 | Cc1cccc(C2=NC3(CCN(CC(=O)Nc4ccccc4C)CC3)NC2=O)c1 | -2.9%
4 | CCOc1ccc(CNS(=O)(=O)c2cccc(-c3noc(C)n3)c2)cc1OC | -8.47%
5 | COc1ccc(CNC(=O)Cn2c(C)nc3onc(C)c3c2=O)cc1 | 2.79%
6 | Cc1cc(Cl)ccc1OCCCC(=O)NCc1ccccn1 | -25%
7 | COc1ccc(-c2noc(-c3ccc(N(C)Cc4ccco4)nn3)n2)cc1 | 35.7% (active)
8 | CCOC(=O)c1cc2c(ccn2C)n1CC(=O)N1CCc2ccccc2C1 | -42.9%
9 | CCOc1ccc(NC(=O)Cn2cc(C(=O)c3ccc(Cl)cc3)c(=O)c3cc(OC)ccc32)cc1 | -4.68%
10 | COc1cccc(CCC(=O)N2CCN(c3cc(C)n4cnnc4n3)CC2)c1 | -8.31%
11 | CCOc1ccccc1C(=O)NCC(c1ccco1)N1CCCC1 (stereo not given) | 23.5%
12 | N#Cc1cccc(CSc2ncnc(N)n2)c1 | 18.1%
13 | CCN1C(=O)c2ccccc2C(=O)[C@@]2(C)CN(C(=O)c3ccccc3)C[C@@H]12 | 15.6%
14 | Cc1cc(C(F)(F)F)nn1CC(=O)O | -0.231%
15 | Cc1ccc2c(c1)CN(S(C)(=O)=O)CC1(CCN(CC(=O)N3CCCCC3)CC1)O2 | 0.0399%
16 | C#CCOc1ccc(CN2CCc3nc(-c4cccnc4)[nH]c(=O)c3C2)cc1OC | 13.3%
17 | CCCCN(C)c1ccc2nnc(CCc3nc(-c4cc(OC)cc(OC)c4)no3)n2n1 | 84.8% (active)
18 | CN1[C@@H](CCC(=O)N2CCc3ccccc32)CNC(=O)[C@@H]2[C@H]1CCN2Cc1ncc[nH]1 | -8.85%
19 | COc1ccc2ncc(S(=O)(=O)c3ccccc3)c(Nc3ccc(F)cc3)c2c1 | 17.2%
20 | Cc1ccc2cc(CNc3ccccc3)c(=O)n(CC(=O)Nc3ccccc3C)c2c1 | 92.8% (active)
21 | CCS(=O)(=O)N1CC(=O)N(c2cccc(OC)c2)C(C)(C(=O)NCc2ccccc2)C1 (stereo not given) | -0.355%
22 | COc1ccc(-c2nc(-c3cccs3)no2)cc1OC | -15.4%
23 | COc1ccccc1C(=O)Nc1cccc(Oc2ccccc2)c1 | 11.4%

Row | SMILES | inhibition
24 | CC(C)(C)n1nc(C2CC2)c(Br)c1NC(=O)c1ccccc1F | 20.5%
25 | O=C(CCc1csc(NC(=O)c2ccc(=O)[nH]c2)n1)NCCc1c[nH]c2ccccc12 | 62.3% (active)
26 | Cc1ccc(CSc2nnc(/C=C/c3ccccc3)o2)cc1 | -1.95%
27 | O=C(CCc1nnc2n(Cc3ccccc3)c(=O)c3ccccc3n12)N1CCN(C(=O)c2ccco2)CC1 | 2.75%
28 | C=C1CCC2[C@](C)(CCC[C@]2(C)C(=O)OC)[C@H]1CCc1ccoc1CNCC(=O)O (stereo not given in full) | -5.45%
29 | O=C(NCc1ccccc1)c1c(O)c2cnn(Cc3ccccc3)c2[nH]c1=O | 0.46%
30 | Cc1ccc(C)c(NC(=O)c2cn(C)cc3c(=O)n(-c4ccccc4)nc2-3)c1 | -13.8%
31 | O=C(CCc1nnc2ccc(N3CCCC3)nn12)NCc1ccc(F)cc1 | 29.2%
32 | CSc1ncnc2c1sc1nc(-c3ccccc3)c3c(c12)CC(C)(C)OC3 | 2.79%
33 | CCN(CC)c1nc2ccccc2nc1C(=O)Nc1ccc(N2CCOCC2)cc1 | -1.27%
34 | C=C1CCC2[C@](C)(CCC[C@]2(C)C(=O)OC)[C@H]1CCc1ccoc1/C=C/C(=O)O (stereo not given in full) | 63.4% (active)
35 | O=C(O)c1c2c(nc3ccccc13)/C(=C/c1ccc(F)cc1)CCC2 | 35.2% (active)
36 | Cc1cc(NC(=O)CSc2nccn2-c2ccc([N+](=O)[O-])cc2)no1 | -89.6%
37 | CCCNc1nc(Nc2ccc(OC)cc2)c2cnn(C)c2n1 | -0.418%
38 | Cc1cc(NC(C)C)n2ncc(-c3ccc(Cl)cc3)c2n1 | -13.7%
39 | CSCCC(NC(=O)C1CCCC1)c1nc2ccccc2[nH]1 (stereo not given) | -5.64%
40 | O=C(NCCc1c[nH]c2ccccc12)c1cc2cc(Cl)ccc2o1 | 16.2%
41 | CCC(Oc1ccccc1)C(=O)NCc1ccc2c(c1)OCO2 (stereo not given) | -79.7%
42 | COc1cccc(CNC(=O)c2nnn(CC(=O)Nc3cc(C)ccc3C)c2N)c1 | 67.9% (active)
43 | Cc1ccc(Cn2cc(-c3noc(-c4ccccn4)n3)nn2)cc1 | -56.3%
44 | CN1CCN(c2ncc(NC(=O)c3ccccn3)cn2)CC1 | -1.52%
45 | CCN1CCN(c2nc(F)c3c(c2F)S(=O)(=O)CCN3CC2CCCO2)CC1 (stereo not given) | 25.6%
46 | c1ccc(-c2ccc(NCc3ccc4c(c3)OCO4)nn2)cc1 | 92% (active)

Row | SMILES | inhibition
47 | Cc1cc(C)c2ccc(NC(=O)c3ccco3)nc2n1 | -8.62%
48 | Cc1nnc2ccc(-c3ccc(NC(=O)c4ccc(Br)o4)cc3)nn12 | 65.6% (active)
49 | CCCN1CCN(c2ccc(C(=O)O)cc2NS(=O)(=O)c2cc(F)ccc2F)CC1 | 84.9% (active)
50 | COc1ccc(CC(=O)Nc2cnc(-c3ccccc3)nc2)cc1 | -7.3%
51 | Cn1nnnc1-c1cc(Cl)cc(Cl)c1 | -13.4%
52 | Nc1cccc(C(=O)CC2(O)C(=O)N(CCc3ccccc3)c3ccccc32)c1 (stereo not given) | -96.8%
53 | O=C(C1CC1)N1CC[C@@H]2Oc3ccccc3S(=O)(=O)N(Cc3ccccc3)[C@H]2CC1 | -86.6%
54 | Cc1ccc(NC(=O)NCc2nnnn2-c2ccccc2)cc1C | 0.496%
55 | COc1ccc(-c2nc(-c3nnn(Cc4cccc(F)c4)c3C)no2)cc1 | 0.245%
56 | Cc1nc(-n2[nH]c(C)c(CC(=O)N3CCOCC3)c2=O)sc1C | 8.41%
57 | Cc1cccc(N2CCN(S(=O)(=O)c3c[nH]c(-c4nnc(C)o4)c3)CC2C)c1 (stereo not given) | 12.2%
58 | Cc1nn(-c2ccccc2)c2c1C(C(=O)c1ccc(Cl)s1)CC(=O)N2 (stereo not given) | 10.5%
59 | Cc1nn(CC(=O)c2cc(C)n(-c3ccc4c(c3)OCO4)c2C)c(C)c1[N+](=O)[O-] | 58.8% (active)
60 | Cc1ccc(-n2c(C)nnc2SCC(=O)NC2CC2)cc1 | 1.76%
61 | CC(C)Cc1nc2sc3c(NCc4ccco4)ncnc3c2c2c1CCC2 | 16.6%
62 | COc1ccccc1CNC(=O)c1ccc(-n2nc(C)c3c2CCCC3=O)cc1 | 1.29%
63 | Cc1nn2c(S(=O)(=O)Nc3cccc(F)c3C)c(C)nc2s1 | 19.1%
64 | Cc1ccc(N2CC(c3nnc(NC(=O)CCCc4ccccc4)s3)CC2=O)cc1 (stereo not given) | -58.7%
65 | COCCN1C(=O)Cc2c(C)nc(C3(C)CCCN(c4ccnc(C)n4)C3)nc21 (stereo not given) | 30.4% (active)
66 | O=C(NCc1ccc2c(c1)OCO2)C1=CCN(Cc2ccccc2)CC1 | -26.8%
67 | O=C(Cc1c(Cl)cccc1Cl)NCc1cccc(C(F)(F)F)c1 | 49.9% (active)
68 | O=C(NCc1ccccc1)c1nc[nH]c1C(=O)NCc1cccc(C(F)(F)F)c1 | -114%
69 | CCC(=O)Nc1nc2cc(NC(=O)c3ccc(OC)cc3)ccc2s1 | 47.8% (active)

Row | SMILES | inhibition
70 | CC(=O)N1Cc2ccccc2OC2(CCN(CC(=O)Nc3cccc(C)c3C)CC2)C1 | -15.9%
71 | CC1=C(C(=O)Nc2ccccc2)C(c2ccc(OCc3c(Cl)cccc3Cl)cc2)n2ncnc2N1 (stereo not given) | -1.68%
72 | CN1C[C@H]2C[C@H](C(=O)Nc3ccc4c(c3)OCO4)[C@@H](C1)O2 | 6.94%
73 | CN1[C@@H](CCC(=O)N2CCOCC2)CNC(=O)[C@@H]2[C@H]1CCN2C1CCCCC1 | 2.93%
74 | COc1nc2c(c(-c3ccc[nH]3)c1C#N)Cc1ccccc1-2 | -97.1%
75 | CCCCN(c1ccccc1)S(=O)(=O)c1cccc(C(=O)OCC(=O)NCc2ccc3c(c2)OCO3)c1 | 22.8%
76 | CC(C)(C)c1ccc(Cn2nnc3c(=O)[nH]c(C4CCN(S(=O)(=O)c5ccc6c(c5)OCCO6)CC4)nc32)cc1 | 7.01%
77 | COc1cc(C(=O)Nc2ccc(-c3nc4cnccc4o3)cc2)cc(OC)c1OC | -3.3%
78 | c1ccc(CN2CCCC(c3nc(-c4cccnc4)n[nH]3)C2)cc1 (stereo not given) | -0.172%
79 | CC(CS(=O)(=O)c1ccc2c(c1)NC(=O)CCS2)C(=O)N1CCc2ccccc21 (stereo not given) | -14%
80 | Cc1ccc(NCc2cc3c(C)nn(-c4ccccc4)c3[nH]c2=O)cc1C | 76.5% (active)
81 | Cc1c(C)n(-c2cccnc2)c2ncn3nc(-c4ccccn4)nc3c12 | -3.69%
82 | COc1cccc(-c2cc3c(=O)n(Cc4nc(-c5ccccc5C)no4)ccn3n2)c1 | 0.201%
83 | O=C(C1COc2ccccc2O1)N1CCN(c2nc(C(F)(F)F)nc3ccccc23)CC1 (stereo not given) | 11.8%
84 | CC(C)=CCC(O)C1=CC(=O)c2c(O)ccc(O)c2C1=O (stereo not given) | -234%
85 | O=S1(=O)c2ccccc2C(Oc2ccccc2)CN1CCO (stereo not given) | -13.4%
86 | CNC(=O)N1C[C@H]2C[C@H](C(=O)Nc3ccc4c(c3)OCO4)[C@@H](C1)O2 | 37% (active)
87 | COC(=O)c1cc2sc(Cl)cc2n1Cc1cc(=O)n2ccccc2n1 | -9.48%
88 | Cc1ccc(CNC(=O)CCCn2c(=O)c3sccc3n(CC(=O)OCc3ccccc3)c2=O)cc1 | 63.4% (active)
89 | O=C(C1Cc2ccccc2CN1S(=O)(=O)c1ccc2c(c1)OCCO2)N1CCCC1 (stereo not given) | 1.43%
90 | Cc1ccc(NC(=O)Cc2sc(Nc3ccc(C)cc3)nc2O)cc1 | 35.4% (active)
